The source of these data is PubChem BioAssay (NCI).

Among the test systems are SK-MEL-2 melanoma; EKVX NSCLC; SN12C renal; UO-31 renal; TK-10 renal; A498 renal; CCRF-CEM leukemia; MOLT-4 leukemia; SR leukemia; RPMI-8226 leukemia; OVCAR-8 ovarian; OVCAR-5 ovarian; OVCAR-4 ovarian; SK-OV-3 ovarian; IGROV1 ovarian; OVCAR-3 ovarian; HS 578T breast; NCI/ADR-RES ovarian; ACHN renal.
What all share (test): NCI-60 one-dose screen, 48 h (100 = growth as untreated, 0 = no growth, -100 = all killed)
What all share (details): 10 µM unless noted

SMILES strings stand for the structures. Compounds without any hit were thinned out: in the full panel of roughly 83,000, 20% have a hit.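 Plates (96-well) were seeded with cells, treated with compound at one concentration, and incubated for 48 hours before percent growth was determined.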 A number with no mark means an inactive call. Active and inactive are the calls of the source. The calls were made as follows: active = growth percent below 10; inactive = the rest.

Turning to `O=C(NC1CCOCC1)c1ccc2c(c1)CN(c1ncc(Cc3cccc(-n4cccn4)c3)s1)CC2`, the growth was 54.9% in the assay on SK-MEL-2 melanoma; 53.5% in the assay on EKVX NSCLC; 82.1% in the assay on SN12C renal; 64.4% with UO-31 renal; 81.7% with TK-10 renal; 46.6% in the assay with A498 renal. The growth with CCRF-CEM leukemia is 52.1%; in the assay on MOLT-4 leukemia, 40.3%; in the assay with SR leukemia it was 56.2%; with RPMI-8226 leukemia, 38.3%; with OVCAR-8 ovarian it was 76.6%; with OVCAR-5 ovarian, 95.1%. Further, the growth in the assay on OVCAR-4 ovarian is 62.1%; in the assay with SK-OV-3 ovarian, 78.6%; in the assay on IGROV1 ovarian, 89.8%; in the assay with OVCAR-3 ovarian, 78.4%; in the assay on HS 578T breast, 96%; in the assay on NCI/ADR-RES ovarian it was 63.5%.

As for `CCCCCOC(=O)c1cccc(NC(=O)CN(CC)CC)c1`, the growth is 70.7% in the assay with SK-MEL-2 melanoma; 100% in the assay with EKVX NSCLC; 106% in the assay on SN12C renal; 89.2% in the assay with UO-31 renal; 82.9% in the assay on TK-10 renal; 113% with A498 renal. For the same molecule, the growth in the assay with CCRF-CEM leukemia was 78.6%; in the assay on MOLT-4 leukemia it was 87.5%; with SR leukemia, 78.3%; in the assay with RPMI-8226 leukemia, 96.7%; with OVCAR-8 ovarian it was 103%; in the assay with OVCAR-5 ovarian it was 107%. Besides, the growth is 119% in the assay on OVCAR-4 ovarian; 94.9% in the assay on SK-OV-3 ovarian; 107% with IGROV1 ovarian; 113% in the assay on OVCAR-3 ovarian; 111% with HS 578T breast; 105% with NCI/ADR-RES ovarian.

Consider `COc1cc2c(cc1OC)-c1ccc3cc4c(cc3c1N(CCN(C)C)C2)OCO4`, for which the growth with SK-MEL-2 melanoma was 36%; in the assay with EKVX NSCLC it was 25.4%; in the assay on SN12C renal it was 0.583% (active); in the assay on UO-31 renal, 24.2%; in the assay with TK-10 renal, 16.6%; in the assay with A498 renal, -33.8% (active). Also, the growth in the assay on CCRF-CEM leukemia is -1.03% (active); in the assay on MOLT-4 leukemia it was 0.14% (active); with SR leukemia, 1.13% (active); in the assay on RPMI-8226 leukemia, -41.1% (active); with OVCAR-8 ovarian, -24.7% (active); in the assay on OVCAR-5 ovarian, 8.24% (active). Also, the growth in the assay on OVCAR-4 ovarian was 26.7%; in the assay on SK-OV-3 ovarian, -21.2% (active); in the assay on IGROV1 ovarian, -31.2% (active); in the assay on OVCAR-3 ovarian, 8.78% (active); in the assay on HS 578T breast, -2.39% (active); with NCI/ADR-RES ovarian it was 72.3%.

Take `CCN(CC)CC(=O)Nc1cccc(C(=O)OC(C)C)c1`: the growth in the assay with SK-MEL-2 melanoma is 81.9%; with EKVX NSCLC it was 96.4%; in the assay with SN12C renal, 107%; with UO-31 renal, 89.7%; in the assay on TK-10 renal it was 87.5%; in the assay on CCRF-CEM leukemia it was 86.6%. Moreover, the growth with MOLT-4 leukemia is 96.2%; with SR leukemia it was 95.2%; in the assay with RPMI-8226 leukemia, 105%; in the assay with OVCAR-8 ovarian it was 108%; in the assay on OVCAR-5 ovarian, 104%; with OVCAR-4 ovarian it was 103%. Further, the growth is 101% in the assay on SK-OV-3 ovarian; 104% in the assay with IGROV1 ovarian; 103% in the assay on OVCAR-3 ovarian; 120% with HS 578T breast; 97% with NCI/ADR-RES ovarian.

Regarding `CO/C(=C1/NC(=O)C(Cc2ccc(O)c(Br)c2)N(C)C(=O)C(C)NC(=O)CCC/C=C(\C)CCC(C)OC1=O)c1ccccc1` (stereo unspecified), the growth with SK-MEL-2 melanoma is -100% (active); with EKVX NSCLC, -25.3% (active); in the assay with SN12C renal, 6.56% (active); in the assay with UO-31 renal, -84.9% (active); in the assay with TK-10 renal, -83.2% (active); in the assay with ACHN renal, -34.7% (active). For the same molecule, the growth in the assay on MOLT-4 leukemia is -12.2% (active); in the assay on SR leukemia it was -25.9% (active); in the assay on RPMI-8226 leukemia it was -57.4% (active); with OVCAR-5 ovarian, -2.82% (active); in the assay on OVCAR-4 ovarian, 0.0232% (active); with SK-OV-3 ovarian, -42.2% (active). For the same molecule, the growth in the assay on IGROV1 ovarian was -80% (active); with OVCAR-3 ovarian it was -67.5% (active); in the assay with HS 578T breast, -34% (active); in the assay with NCI/ADR-RES ovarian, -0.469% (active).

For `CCN(CC)CCNc1ccc(C)c2sc3cc(C)ccc3c(=O)c12`, the growth in the assay on SK-MEL-2 melanoma was 55.7%; with EKVX NSCLC it was 81.3%; in the assay with SN12C renal, 53.8%; with UO-31 renal it was 41%; in the assay on TK-10 renal it was 57.9%; with A498 renal, 84.8%. In addition, the growth in the assay with CCRF-CEM leukemia is 34%; in the assay with MOLT-4 leukemia it was 30.6%; in the assay with SR leukemia, 6.89% (active); in the assay on RPMI-8226 leukemia, 10.4%; in the assay with OVCAR-8 ovarian, 57%; in the assay on OVCAR-5 ovarian, 79.5%. In addition, the growth was 85.3% with OVCAR-4 ovarian; 74.8% in the assay with SK-OV-3 ovarian; 52.4% with IGROV1 ovarian; 76.6% with OVCAR-3 ovarian; 73% with HS 578T breast; 59.2% with NCI/ADR-RES ovarian.

For the molecule `CCN(CC)CCOC(=O)N1c2ccccc2Sc2ccccc21`, the growth in the assay with SK-MEL-2 melanoma is 97.9%; with EKVX NSCLC, 106%; with SN12C renal, 101%; in the assay on UO-31 renal, 87.9%; with TK-10 renal, 88.2%; with A498 renal it was 97.1%. The growth was 69.1% with CCRF-CEM leukemia; 96.1% in the assay with MOLT-4 leukemia; 98.6% with SR leukemia; 85.6% with RPMI-8226 leukemia; 101% with OVCAR-8 ovarian; 101% in the assay with OVCAR-5 ovarian. Also, the growth with OVCAR-4 ovarian is 101%; with SK-OV-3 ovarian, 98%; in the assay on IGROV1 ovarian, 94.1%; in the assay with OVCAR-3 ovarian, 107%; with HS 578T breast it was 91.7%; with NCI/ADR-RES ovarian, 96.1%.

Regarding `CCOC(=O)c1c(C)nc2c(c1N)/C(=C/c1ccc(OC)cc1)C(=O)N2Cc1ccc(F)cc1`, the growth in the assay on SK-MEL-2 melanoma was -27.5% (active); in the assay with EKVX NSCLC, 9.23% (active); with SN12C renal it was -40% (active); in the assay on UO-31 renal, -38.4% (active); with TK-10 renal it was -70.8% (active); in the assay with A498 renal, -44.2% (active). In addition, the growth in the assay on CCRF-CEM leukemia was -5.4% (active); with MOLT-4 leukemia, 1.64% (active); in the assay with SR leukemia it was 1.71% (active); with RPMI-8226 leukemia, -17.2% (active); in the assay on OVCAR-8 ovarian it was 8.74% (active); with OVCAR-5 ovarian, -45.2% (active). In addition, the growth in the assay on OVCAR-4 ovarian was 20.9%; with SK-OV-3 ovarian it was 9.64% (active); in the assay with IGROV1 ovarian, -9.78% (active); with OVCAR-3 ovarian, -91.4% (active); with HS 578T breast it was 54.7%; with NCI/ADR-RES ovarian, 15.1%.
